Results: PubChem BioAssay AID2642 (Johns Hopkins Ion Channel Center, 2010)
The campaign covered roughly 310,000 compounds. About 3,900 (1.3%) were called active.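 The calls were made as follows: active = compounds whose thallium flux B-score, printed positive for inhibition, exceeds three library SD while starting fluorescence stays within three; inactive = the rest.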 The full list was thinned out, with actives kept by preference.

biological target: Potassium voltage-gated channel subfamily KQT member 1 (Homo sapiens) (UniProt P51787); assay: inhibitors of human KCNQ1 channel, primary screen, cell-based, thallium flux, high-throughput (AID 2642); settings: CHO-K1 KCNQ1, FluxOR thallium flux fluorescence, at 10 µM; hits give high values;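 also: channel opened by potassium depolarization with thallium stimulus after 20 min compound exposure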
Sequence (P51787 whole entry, looked up): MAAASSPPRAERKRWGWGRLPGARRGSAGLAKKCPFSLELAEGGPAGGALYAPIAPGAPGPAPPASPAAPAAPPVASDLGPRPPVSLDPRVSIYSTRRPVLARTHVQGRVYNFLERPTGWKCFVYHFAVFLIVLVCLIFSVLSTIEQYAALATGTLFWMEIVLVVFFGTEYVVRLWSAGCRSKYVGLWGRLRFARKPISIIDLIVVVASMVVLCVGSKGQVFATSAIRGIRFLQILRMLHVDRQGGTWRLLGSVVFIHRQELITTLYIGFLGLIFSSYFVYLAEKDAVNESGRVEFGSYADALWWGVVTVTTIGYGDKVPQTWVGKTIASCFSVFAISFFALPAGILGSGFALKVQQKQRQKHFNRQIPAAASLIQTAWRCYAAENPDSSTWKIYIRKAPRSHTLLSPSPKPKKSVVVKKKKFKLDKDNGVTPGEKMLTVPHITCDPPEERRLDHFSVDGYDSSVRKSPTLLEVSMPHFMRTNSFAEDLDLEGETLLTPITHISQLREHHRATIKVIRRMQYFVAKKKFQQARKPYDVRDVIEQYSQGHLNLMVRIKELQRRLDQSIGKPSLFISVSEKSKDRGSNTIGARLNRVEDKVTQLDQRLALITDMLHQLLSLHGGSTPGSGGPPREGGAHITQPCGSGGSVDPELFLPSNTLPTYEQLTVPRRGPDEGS

Row | SMILES | B-score
1 | NC(=O)c1ccc(NC(=O)COC(=O)C(Cc2ccccc2)NC(=O)c2ccccc2)cc1 (stereo not given) | 6 (active)
2 | COc1ccc(-c2nn(-c3ccccc3)cc2C(=O)Nc2nc(CC(C)=O)ns2)cc1 | inactive
3 | COc1ccc(C2=NOC(Cn3nc(C(=O)NCc4ccc5c(c4)OCO5)cc3-c3ccccc3)C2)cc1 (stereo not given) | inactive
4 | Cc1cc(N2C(=O)C(O)=C(C(=O)c3ccc(C)o3)C2c2ccc(OCc3ccccc3)cc2)no1 (stereo not given) | inactive
5 | Cc1nnc(SC(C(=O)c2ccccc2)c2ccccc2)[nH]c1=O (stereo not given) | inactive
6 | CCc1nc2nc(C)c(NS(=O)(=O)c3ccc4c(c3)CCCC4)c(=O)n2[nH]1 | inactive
7 | CC1(C)NC(=O)N(CC(=O)Nc2cc(C(F)(F)F)cc(C(F)(F)F)c2)C1=O | inactive
8 | COc1ccc(NC(=O)CSc2nncc(=O)n2N)cc1OC | inactive
9 | Cn1nc(C(F)(F)F)cc1C(=O)O | inactive
10 | Cc1nc2ccccc2cc1OCc1ccc(F)cc1 | 11 (active)
11 | CCOC(=O)C1=C(C)Nc2sc(C(=O)c3ccc(Br)cc3)c(N)c2C1c1ccc(C(=O)OC)cc1 (stereo not given) | 8 (active)
12 | COc1ccc(NC(=O)C2=CC(c3ccc(OC)c(OC)c3)=NS(=O)(=O)N2C)cc1 | inactive
13 | COc1ccc(CCNc2ncnc3c2nnn3Cc2ccccc2)cc1 | inactive
14 | COc1ccc(S(=O)(=O)N2CCCC2CNC(=O)C(=O)NC2CC2)cc1 (stereo not given) | inactive
15 | O=C(c1ccc2c(c1)N(Cc1ccc(F)cc1)C(=O)c1ccccc1S2(=O)=O)N1CCN(c2ccccn2)CC1 | inactive
16 | Cc1ccc(-c2nc(-c3cccnc3)sc2CC(=O)Nc2ccc(C)c(Cl)c2)cc1 | 11 (active)
17 | c1ccc2c(c1)C(=NC1CCCCC1)NC2=NC1CCCCC1 | 6 (active)
18 | Cc1cccc(CSc2ccc(-c3cccs3)nn2)c1 | 7 (active)
19 | C=CCSc1nc(N)cc(=O)[nH]1 | inactive
20 | COCn1c(C(O)c2ccccc2)cc2ccccc21 (stereo not given) | inactive
21 | Cc1nn2c(c1-c1ccccc1)N=C(c1ccco1)CC2c1ccccc1 (stereo not given) | inactive
22 | COc1ccccc1N1CCN(C(=O)c2cn(-c3ccccc3)nc2-c2cccnc2)CC1 | inactive
23 | Cn1nccc1C(=O)NC1CCCc2c1cnn2-c1ccccc1F (stereo not given) | 6 (active)
24 | CC(C)CCN(C(=O)c1csnn1)C(C(=O)NC1CCCC1)c1ccccc1 (stereo not given) | inactive
25 | CC1CCc2c(c3ccccc3[nH]c2=O)O1 (stereo not given) | inactive
26 | Cc1nc(NC(=O)C2CCCCC2)sc1C | inactive
27 | O=C(CN1C(=O)NC2(CCCCCC2)C1=O)NC1CC1 | inactive

Row | SMILES | B-score
28 | O=C(CN1CCCCCC1)NCCN1C(=O)S/C(=C\c2ccccc2Cl)C1=O | inactive
29 | Cc1cccc(CNS(=O)(=O)c2ccc(-c3cnc(C4CC4)o3)cc2)c1 | inactive
30 | C#CCCOC(=O)N1C2=NC(C(=O)OC)=C(C(=O)OC)[C@@H]3N(C)c4ccc(OC)cc4[C@]23C[C@H]1C(=O)OC | inactive
31 | COc1cc2c3c(c1)/C(=C1/SC(=S)NC1=O)C(=O)N3C(C)(C)C=C2C | inactive
32 | CCCCNCc1ccc(SC)cc1 | inactive
33 | CCn1c(/C=C/Nc2ccccc2)[n+](CC)c2ccc(C(=O)OCC(F)(F)F)cc21 | 9 (active)
34 | CCc1nnc(NC(=O)CSc2nnc(Cc3ccccc3)n2-c2ccc(OC)cc2)s1 | 11 (active)
35 | Cc1cc(C(=O)NC2CCCc3c2cnn3-c2cccc(C)c2C)c(C)o1 (stereo not given) | inactive
36 | CCOc1ccc(CCNC(=O)COC(=O)CCS(=O)(=O)c2ccc(C)cc2)cc1OCC | inactive
37 | COc1ccc(CN(C)C(C)C(=O)NC2CCCc3ccccc32)cc1 (stereo not given) | inactive
38 | CCCC1CCC(=NNC(=S)NCCc2ccccc2)CC1 (stereo not given) | 7 (active)
39 | N#C/C(=C/c1ccc(N2CCCCC2)o1)C(=O)NCCc1c[nH]c2ccccc12 | 7 (active)
40 | O=S(=O)(NCCSc1ccccn1)c1ccc(Cl)cc1 | inactive
41 | O=C1CCCN1CCCNC(=S)Nc1ccc(F)c(Cl)c1 | 7 (active)
42 | CN1CCN(C2=NCCO2)CC1 | inactive
43 | CCC1C=C(c2ccccc2)C=CN=C1N(CC)CC (stereo not given) | inactive
44 | O=C(Cc1cccc2ccccc12)NNC(=O)Nc1ccc(Cl)cc1 | 6 (active)
45 | Cc1c(OC(C)C(=O)N[C@@H](Cc2ccccc2)C(=O)O)ccc2c3c(c(=O)oc12)CCCC3 (stereo not given in full) | inactive
46 | O=C(NCC(F)(F)F)Nc1nnc(C(F)(F)F)s1 | 6 (active)
47 | O=C(NCC1CCCO1)c1cc(-c2ccccc2)nc2ccccc12 (stereo not given) | inactive
48 | CCc1ccc(NC(=O)CCNS(=O)(=O)c2cccs2)cc1 | inactive
49 | COc1ccccc1CNC(=O)COn1nnc2ccc(S(=O)(=O)N3CCOCC3)cc21 | inactive
50 | COCCN1Cc2cccc(C(=O)Nc3ccccc3OC)c2C1=O | inactive
51 | C=CCn1c(-c2ccc3[nH]c(C)c(C)c3c2)n[nH]c1=S | inactive
52 | COc1cc(C(=O)NCC(=O)N2CC=C(c3ccccc3)CC2)cc(OC)c1OC | inactive
53 | COc1ccccc1N1CCN(c2ncnc3sc(C)c(-c4ccccc4)c23)CC1 | 9 (active)
54 | O=C1N(c2ccccc2)C(=Nc2ccccc2)SC12CC2 | inactive

Row | SMILES | B-score
55 | CC(C)(C)C(=O)N(Cc1ccccc1)c1ccccn1 | inactive
56 | CC(=O)Nc1cccc(NC(=O)c2ccc3c(c2)CCN3S(C)(=O)=O)c1 | inactive
57 | COc1cccc(CN2CCN(Cc3ccc4cccc(F)c4n3)CC2CCO)c1 (stereo not given) | inactive
58 | O=C(Nc1ccc2c(c1)OCCO2)C(c1ccc(F)cc1)N1CCCCC1 (stereo not given) | inactive
59 | CN(C)/C=C(/C(=O)c1ccc(Cl)cc1)S(=O)(=O)c1ccccc1 | inactive
60 | Cc1ccc(-c2nn(-c3ccccc3)cc2CN(Cc2ccccc2)C(=O)CCC(=O)O)o1 | inactive
61 | CC(=O)N1CCC(C(=O)Nc2nc(-c3ccccc3)ns2)CC1 | inactive
62 | CCOC(=O)C(C)Sc1nc2ccccc2c(=O)n1CC1CCCCC1 (stereo not given) | 7 (active)
63 | Cc1cccc(CN2CCC(n3nccc3NC(=O)c3ccccc3C)CC2)n1 | inactive
64 | CCNS(=O)(=O)c1ccc(NC(=O)Nc2cccc(C(F)(F)F)c2)cc1 | inactive
65 | COc1ccccc1CNC(=O)C1Cc2ccccc2C(=O)O1 (stereo not given) | inactive
66 | COc1cc(N2C(=O)c3ccccc3C2=O)c(Cl)cc1C(=O)OCC(=O)N1CCOCC1 | inactive
67 | CCOC(=O)c1ccc(NC(=O)CSc2nnc(COc3ccccc3OC)n2C)cc1 | inactive
68 | Cc1cc(-c2csc(N)n2)c(C)n1Cc1ccccc1 | inactive
69 | Cc1ccccc1NC(=O)NCC1CCN(Cc2cccc(Cl)c2)CC1 | inactive
70 | Cc1ccc(Cl)cc1NC(=O)COC(=O)CC(C)(C)C | inactive
71 | COc1ccc(-c2oc3ncn(Cc4ccco4)c(=N)c3c2-c2ccc(OC)cc2)cc1 | 9 (active)
72 | COc1ccc(NC(C)=O)cc1NC(=O)CN1CCN(C2c3ccccc3-c3ccccc32)CC1 | inactive
73 | COc1ccc(-c2csc3ncnc(N4CCN(S(=O)(=O)c5ccccc5C#N)CC4)c23)cc1 | inactive
74 | c1ccc2c(NCC3CCCO3)nc(-c3ccncc3)nc2c1 (stereo not given) | inactive
75 | COc1ccc(CC(=O)Nc2nc(-c3ccc(F)c(F)c3)cs2)cc1OC | 9 (active)
76 | CN(c1ccc(OCC(=O)O)cc1)S(=O)(=O)c1ccc2ccccc2c1 | inactive
77 | O=C(Nc1ccccc1)N1CCN(C(=O)Nc2ccccc2)CC1 | inactive
78 | COc1ccc2c(c1)c(=O)c(C(=O)c1ccc(Cl)cc1)cn2CC(=O)Nc1ccc(F)cc1 | inactive
79 | COc1ccc2c(c1)CCc1cn3ncc(C#N)c3nc1-2 | inactive
80 | COc1ccc2c3c(c(=O)oc2c1OCC(=O)C(C)(C)C)CCCC3 | inactive
81 | O=C(CCl)Nc1ccc(Sc2ccc(NC(=O)CCl)cc2)cc1 | inactive

Row | SMILES | B-score
82 | COc1ccc(NC(=O)C(CC(C)C)NC(=O)C2CCC(C)CC2)cc1 (stereo not given) | inactive
83 | CCCc1ccc(-c2c(C)sc(NC(=O)c3ccnn3C)c2C#N)cc1 | inactive
84 | O=C(O)CCCn1c(=O)c2cccn2c2ccc(F)cc21 | inactive
85 | Cc1nn(C)cc1N1C(=O)c2cccc3c(N)ccc(c23)C1=O | 22 (active)
86 | CCOC(=O)c1sc(NC(=O)CSc2ncccn2)c(C#N)c1C | inactive
87 | CCc1cc(C(=O)OC)c(NC(=O)CC2Sc3ccc(C(F)(F)F)cc3NC2=O)s1 (stereo not given) | inactive
88 | CCc1ccc(NC(=O)NC(C)c2ccc3c(c2)OCO3)cc1 (stereo not given) | inactive
89 | COc1ccccc1NC(=O)/C=C/C(N)=O | inactive
90 | O=C(COC(=O)/C=C/c1cccs1)NC1CCCCC1 | inactive
91 | C=CS(=O)c1sc(Cl)c(N2CCOCC2)c1[N+](=O)[O-] (stereo not given) | 7 (active)
92 | N#CC1=C(SCc2ccccc2)NC(=O)C(C#N)C12CCCC2 (stereo not given) | inactive
93 | COc1cc(C(=O)N/C(=C\c2cn(C)c3ccccc23)C(=O)N2CCOCC2)cc(OC)c1OC | inactive
94 | CC(C(=O)NC1CCCC1)N(c1ccc(Oc2ccccc2)cc1)S(C)(=O)=O (stereo not given) | inactive
95 | CCOC(=O)C1(CCOc2ccccc2)CCN(Cc2ccc(C#CCCO)cc2)CC1 | inactive
96 | NC(=O)c1ccc(NC(=O)COC(=O)c2c3c(nc4ccccc24)/C(=C\c2ccc4c(c2)OCO4)CCC3)cc1 | 7 (active)
97 | COc1ccc(CN(C)C(=O)Cc2c[nH]c3ccccc23)c(OC)c1OC | inactive
98 | CN1CCN(CC(=O)Nc2cccc([N+](=O)[O-])c2)CC1 | inactive
99 | Cc1ccccc1OCC(=O)Nc1ccc2c(c1)ncn2C | inactive
100 | CCN(CC)CCn1cnc2c1c(=O)[nH]c(=O)n2Cc1ccccc1 | inactive
101 | Cn1nccc1C(=O)NC1CCCc2c1cnn2-c1ccc(F)cc1F (stereo not given) | 9 (active)
102 | CCOC(=O)c1cc2sccc2n1Cc1ccc(C#N)cc1 | inactive
103 | COc1ccc(N2CCN(C(=O)c3ccc(N4CCCCS4(=O)=O)cc3)CC2)cc1 | inactive
104 | Cc1ccccc1NC(=O)NCc1ccco1 | inactive
105 | CCOC(=O)C(C)n1cnc2scc(-c3ccc(C)c(C)c3)c2c1=O (stereo not given) | 6 (active)
